Reference: PubChem BioAssay (NCI)
This is part of a sample that, as a whole, favours compounds with a hit. Of some 83,000 tested, about 20% had one in any assay.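 Negative percent growth values reflect cell death: -40 means 40% of the cells present at the start died, and -100 means all died.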

Assays:
Assay in all cases: NCI-60 one-dose screen, 48 h (100 = growth as untreated, 0 = no growth, -100 = all killed)
Conditions in all cases: 10 µM; active means growth percent below 10; inactive means the rest
NCI-H23 lung = tested on: NCI-H23 lung
NCI-H226 lung = tested on: NCI-H226 lung
HOP-62 NSCLC = tested on: HOP-62 NSCLC
NCI-H460 lung = tested on: NCI-H460 lung
NCI-H522 lung = tested on: NCI-H522 lung
A549/ATCC NSCLC = tested on: A549/ATCC NSCLC
786-0 renal = tested on: 786-0 renal
COLO 205 colon = tested on: COLO 205 colon
DU-145 prostate = tested on: DU-145 prostate
K-562 leukemia = tested on: K-562 leukemia
MDA-MB-231 breast = tested on: MDA-MB-231 breast
RXF 393 renal = tested on: RXF 393 renal
SF-268 CNS = tested on: SF-268 CNS
SF-539 CNS = tested on: SF-539 CNS
UACC-257 melanoma = tested on: UACC-257 melanoma
M14 melanoma = tested on: M14 melanoma
NCI-H322M lung = tested on: NCI-H322M lung
HOP-92 NSCLC = tested on: HOP-92 NSCLC
MALME-3M melanoma = tested on: MALME-3M melanoma
SF-295 CNS = tested on: SF-295 CNS

Measured: growth

O=[N+]([O-])c1cccc2nsnc12
inactive: NCI-H23 lung 108% | NCI-H226 lung 93.9% | HOP-62 NSCLC 99.5% | NCI-H460 lung 103% | NCI-H522 lung 103% | A549/ATCC NSCLC 104% | 786-0 renal 114% | COLO 205 colon 107% | DU-145 prostate 114% | K-562 leukemia 111% | MDA-MB-231 breast 112% | RXF 393 renal 118% | SF-268 CNS 101% | SF-539 CNS 108% | UACC-257 melanoma 87.8% | M14 melanoma 101%

O=C(/C(=N/O)c1ccccc1)c1ccccc1
inactive: NCI-H23 lung 105% | NCI-H226 lung 91.2% | NCI-H322M lung 95.8% | HOP-92 NSCLC 96.6% | NCI-H522 lung 109% | A549/ATCC NSCLC 98.1% | 786-0 renal 98.1% | COLO 205 colon 115% | DU-145 prostate 111% | K-562 leukemia 120% | MALME-3M melanoma 82% | MDA-MB-231 breast 98.5% | RXF 393 renal 102% | SF-268 CNS 100% | SF-295 CNS 94.4% | SF-539 CNS 104% | UACC-257 melanoma 97% | M14 melanoma 108%

C=CCc1cc(C(C)=O)cc(OC)c1O
inactive: NCI-H23 lung 108% | NCI-H226 lung 109% | HOP-62 NSCLC 122% | NCI-H460 lung 97.8% | HOP-92 NSCLC 125% | NCI-H522 lung 102% | A549/ATCC NSCLC 95.8% | 786-0 renal 104% | COLO 205 colon 118% | DU-145 prostate 105% | K-562 leukemia 107% | MDA-MB-231 breast 92.1% | RXF 393 renal 95.5% | SF-268 CNS 96.8% | SF-295 CNS 119% | SF-539 CNS 125% | UACC-257 melanoma 99% | M14 melanoma 105%

Cc1cc(OCCO)cc(C)c1Cl
inactive: NCI-H23 lung 106% | NCI-H226 lung 108% | HOP-62 NSCLC 111% | NCI-H460 lung 114% | HOP-92 NSCLC 114% | NCI-H522 lung 114% | A549/ATCC NSCLC 104% | 786-0 renal 97.3% | COLO 205 colon 123% | DU-145 prostate 117% | K-562 leukemia 118% | MDA-MB-231 breast 114% | RXF 393 renal 134% | SF-268 CNS 109% | SF-295 CNS 130% | SF-539 CNS 111% | UACC-257 melanoma 110% | M14 melanoma 112%

O=C(O)CNC(=O)c1ccccc1
inactive: NCI-H23 lung 107% | NCI-H322M lung 104%

O=C(O)CCC(NC(=O)OCc1ccccc1)C(=O)O (stereo not drawn)
inactive: NCI-H23 lung 101% | NCI-H226 lung 98.8% | NCI-H322M lung 98.6% | NCI-H460 lung 111% | HOP-92 NSCLC 95.9% | NCI-H522 lung 99.6% | 786-0 renal 104% | COLO 205 colon 113% | DU-145 prostate 98.7% | K-562 leukemia 96.6% | MALME-3M melanoma 96.9% | MDA-MB-231 breast 97% | RXF 393 renal 109% | SF-268 CNS 100% | SF-295 CNS 102% | SF-539 CNS 111% | M14 melanoma 103%

CCC(C)(O)c1ccc(C)cc1 (stereo not drawn)
inactive: NCI-H23 lung 103% | NCI-H226 lung 103% | HOP-62 NSCLC 98.1% | NCI-H460 lung 105% | HOP-92 NSCLC 103% | NCI-H522 lung 109% | A549/ATCC NSCLC 111% | 786-0 renal 109% | DU-145 prostate 106% | K-562 leukemia 116% | MALME-3M melanoma 119% | MDA-MB-231 breast 107% | RXF 393 renal 113% | SF-268 CNS 92.9% | SF-295 CNS 109% | SF-539 CNS 103% | UACC-257 melanoma 105%

CC(=O)NC(N)=S
inactive: NCI-H23 lung 103% | NCI-H226 lung 103% | HOP-62 NSCLC 110% | HOP-92 NSCLC 89.7% | NCI-H522 lung 95.6% | A549/ATCC NSCLC 96.1% | 786-0 renal 105% | COLO 205 colon 120% | DU-145 prostate 107% | K-562 leukemia 121% | MDA-MB-231 breast 115% | RXF 393 renal 105% | SF-268 CNS 110% | SF-295 CNS 101% | SF-539 CNS 107% | UACC-257 melanoma 101% | M14 melanoma 127%

Cc1cc(=O)n(-c2ccc(F)cc2)[nH]1
inactive: NCI-H23 lung 103% | NCI-H226 lung 98.3% | NCI-H322M lung 95.6% | NCI-H460 lung 106% | NCI-H522 lung 97.6% | A549/ATCC NSCLC 102% | 786-0 renal 105% | COLO 205 colon 107% | DU-145 prostate 109% | K-562 leukemia 99.1% | MALME-3M melanoma 102% | MDA-MB-231 breast 105% | RXF 393 renal 93.5% | SF-268 CNS 101% | SF-295 CNS 86.8% | SF-539 CNS 90.8% | UACC-257 melanoma 103% | M14 melanoma 108%

C/C(=C\c1ccc([N+](=O)[O-])cc1)C(=O)O
inactive: NCI-H23 lung 102% | NCI-H226 lung 98.3% | NCI-H322M lung 111% | HOP-92 NSCLC 95.1% | NCI-H522 lung 87.1% | A549/ATCC NSCLC 91.7% | 786-0 renal 96.7% | DU-145 prostate 110% | K-562 leukemia 97.9% | MALME-3M melanoma 108% | MDA-MB-231 breast 102% | RXF 393 renal 102% | SF-268 CNS 105% | SF-295 CNS 98.4% | SF-539 CNS 100% | UACC-257 melanoma 98.8% | M14 melanoma 95.1%
